The target of experiment [1] is Aldehyde dehydrogenase, mitochondrial (Homo sapiens) (UniProt P05091). The experiment in a line: qHTS for Inhibitors of the Aldehyde Dehydrogenase Family (ALDH2) Primary screen (AID 2061308). Note: nearly all actives have a fitted effect of over 55% in size.
Experiment [2] addresses Retinaldehyde dehydrogenase 3 (Homo sapiens) (UniProt P47895). The experiment is described as follows: qHTS for Inhibitors of the Aldehyde Dehydrogenase Family (ALDH1A3) Primary screen (AID 2061315).

SMILES strings stand for the structures. Inconclusive results are not listed. Entries that show only a call come without a potency. Active and inactive are the calls of the source. Calls come from the whole dose curve; as a rule, active = well fitted curve in the direction sought with a large enough effect; inconclusive = small, poorly fitted or top-dose-only effect, or another doubt; inactive = no such curve, though single readings can be large; an effect the other way counts as inactive or inconclusive.

Take `O=S(=O)(Nc1nccs1)c1ccc(Nc2nc(-c3ccccc3)cs2)cc1`: the Potency result in experiment [1] and in experiment [2] was “inactive” throughout.
As to `CC1CCC(C(=O)Nc2ccc([S+](=O)([O-])Nc3nccs3)cc2)CC1` (centres undefined), the Potency result in experiment [1] and in experiment [2] was “inactive” throughout.
On to `O=C(OCC#CCSc1nnc(-c2ccc(Cl)cc2)o1)c1ccc(F)cc1`, for which the Potency result in experiment [1] and in experiment [2] was “inactive” in each case.
Turning to `CC1=CC(=O)CC(C)(C)C1CCC(C)OC1OC(COC(=O)c2cc(O)c(O)c(O)c2)C(O)C(O)C1O` (centres undefined), the Potency result in experiment [1] and in experiment [2] was “inactive” in each case.
Consider `CC(=O)c1ccccc1-c1ncc(C)c(NCc2ccc(-c3cccnc3)cc2)n1`, for which the Potency entry in experiment [1] and in experiment [2] was “inactive” throughout.
Consider `C[C@@H]1CC[C@]2(C(=O)O)CC[C@]3(C(=O)O)C(=CCC4[C@@]5(C)CC[C@H](O[C@@H]6O[C@@H](C)[C@H](O[C@@H]7O[C@H](CO)[C@@H](O)[C@H](O)[C@H]7O)[C@@H](O)[C@H]6O)C(C)(C)C5CC[C@]43C)C2[C@H]1C` (some centres undefined), for which the Potency result in experiment [1] and in experiment [2] was “inactive” in each case.
Regarding `CC1=C(C(=O)N(C)C)C(c2ccccc2Br)N=C(Nc2nc3ccccc3o2)N1` (centres undefined), the Potency result in experiment [1] and in experiment [2] was “inactive” each time.
Take `Cc1ccc(Cn2ncc3c4sc(C)cc4n(C)c3c2=O)c(C)c1`: the Potency entry in experiment [1] and in experiment [2] was “inactive” in each case.
Regarding `Cc1ccc(C)c(OCCn2c(CCNC(=O)C3CCCCC3)nc3ccccc32)c1`, the Potency result in experiment [1] and in experiment [2] was “inactive” each time.
With `COc1cc(NC(=O)C(OC(=O)CNC(=O)c2ccccc2)c2ccccc2)cc(OC)c1` (centres undefined), the Potency entry in experiment [1] and in experiment [2] was “inactive” in each case.
In the case of `Cc1cc(-c2nnc3n2CCCCC3)c(C)n1-c1ccc(C(F)(F)F)cc1`, the Potency result in experiment [1] and in experiment [2] was “inactive” in each case.
Turning to `COc1ccc(-c2ccc3ncnc(NCc4cccs4)c3c2)cc1`, the Potency entry in experiment [1] and in experiment [2] was “inactive” each time.

The values above are taken from PubChem BioAssay (NCATS).
